# Data as given in a collection of fitness landscapes (doi:10.1126/science.1257360).
# Whole data set: some 140,000 sequences, median “enrichment ratio after two sorts for PhoP signalling” near 0, cut for the highest 2% near 11. The full list was thinned out, with the highest values kept by preference.
# B1: PhoQ; a variant is named by its letters at X, in order, P23837 (parent)
# chain: MKKLLRLFFPLSLRVRFLLATAAVVLVLSLAYGMVALIGYSVSFDKTTFRLLRGESNLFYTLAKWENNKLHVELPENIDKQSPTMTLIYDENGQLLWAQRDVPWLMKMIQPDWLKSNGFHEIEADVNDTSLLLSGDHSIQQQLQEVREDDDDAEMTHSVAVNVYPATSRMPKLTIVVVDTIPVELKSSYMVWSWFIYVLSANLLLVIPLLWVAAWWSLRPIEALAKEVRELEEHNRELLNPATTRELTSLVRNLNRLLKSERERYDKYRTTLTDLTHSLKTPLXXLQXXLRSLRSEKMSVSDAEPVMLEQISRISQQIGYYLHRASMRGGTLLSRELHPVAPLLDNLTSALNKVYQRKGVNISLDISPEISFVGEQNDFVEVMGNVLDNACKYCLEFVEISARQTDEHLYIVVEDDGPGIPLSKREVIFDRGQRVDTLRPGQGVGLAVAREITEQYEGKIVAGESMLGGARMEVIFGRQHSAPKDE
# Variants of: B1
# Assay: enrichment ratio after two sorts for PhoP signalling (ratio (wild type AVST 3.29)); higher = more functional
# Settings: with PhoP (E. coli)
row,Variant,enrichment ratio
1,TANR,≤ 0.25
2,ASAG,7.21
3,ASYY,≤ 0.25
4,ASRY,≤ 0.25
5,ASAI,13.2
6,ASAT,10.1
7,ASAS,15.3
8,ASAD,≤ 0.25
9,KSAA,≤ 0.25
10,ASAA,13.4
11,IFDK,≤ 0.25
12,WHPD,≤ 0.25
13,CLCS,≤ 0.25
14,RQQL,≤ 0.25
15,HTYY,≤ 0.25
16,STYY,≤ 0.25
17,QIYY,≤ 0.25
18,TGYY,22.5
19,MKYY,≤ 0.25
20,MEYY,18.8
21,QEYY,17.4
22,MTYY,0.96
23,MKAY,≤ 0.25
24,MEYI,11

row,Variant,enrichment ratio
1,MEAY,13
2,RGYY,≤ 0.25
3,NGYY,≤ 0.25
4,NFDN,≤ 0.25
5,RTPI,≤ 0.25
6,RQSW,≤ 0.25
7,IMCF,≤ 0.25
8,EDGY,≤ 0.25
9,SVSR,6.38
10,KFAE,≤ 0.25
11,SVAE,13.4
12,SVMR,12.6
13,SVSF,12.6
14,SVTR,8.52
15,SVHF,≤ 0.25
16,SVGR,1.46
17,SVHQ,≤ 0.25
18,SVAV,7.92
19,SVHP,≤ 0.25
20,SVSQ,13.4
21,WQKA,≤ 0.25
22,ARFL,≤ 0.25
23,KVIR,≤ 0.25
24,ADCI,≤ 0.25

row,Variant,enrichment ratio
1,PPMF,≤ 0.25
2,RIFK,1.58
3,NEIH,≤ 0.25
4,TNDC,≤ 0.25
5,MKCG,≤ 0.25
6,SVTS,7.51
7,SVPA,≤ 0.25
8,SVTM,14.7
9,SVLY,0.677
10,SVWM,≤ 0.25
11,SVTG,13.5
12,SVPM,7.47
13,SVVG,6.29
14,SVHG,≤ 0.25
15,SVVA,1.32
16,SVTK,11.9
17,SVTI,12
18,GRAK,≤ 0.25
19,PILY,≤ 0.25
20,EHER,≤ 0.25
21,QSNR,≤ 0.25
22,PYGV,≤ 0.25
23,SGYP,≤ 0.25
24,IIGH,≤ 0.25

row,Variant,enrichment ratio
1,RDSD,≤ 0.25
2,SVAH,12.7
3,NVCC,≤ 0.25
4,NVAH,≤ 0.25
5,SVWR,≤ 0.25
6,KFAH,≤ 0.25
7,SVMG,5.71
8,SVSG,13.4
9,SVCC,16.1
10,KFSG,≤ 0.25
11,SDSG,0.62
12,SVMH,22.9
13,SVTC,3.84
14,RVAP,≤ 0.25
15,WQNE,≤ 0.25
16,LLNR,≤ 0.25
17,TAVV,1.05
18,ARNK,≤ 0.25
19,QMLS,≤ 0.25
20,SVTH,11.9
21,PVNG,≤ 0.25
22,SVCS,8.61
23,SVWI,≤ 0.25
24,SVSK,12.7

row,Variant,enrichment ratio
1,SVSH,10.5
2,SVCG,13.3
3,SVNG,12.5
4,SVCI,10.4
5,LCNG,≤ 0.25
6,SVNH,3.33
7,SVPI,5.93
8,KLIS,≤ 0.25
9,NRHS,≤ 0.25
10,GGDF,≤ 0.25
11,FHQD,≤ 0.25
12,IWVM,≤ 0.25
13,HEVP,≤ 0.25
14,SRSF,≤ 0.25
15,SQSF,7.01
16,SVMV,9.33
17,SVMQ,15.2
18,SVCF,4.45
19,SVMS,8.47
20,SVCH,12.5
21,SLSF,11.7
22,KFCH,≤ 0.25
23,MQII,≤ 0.25
24,RDEG,≤ 0.25

row,Variant,enrichment ratio
1,FSHY,≤ 0.25
2,TALR,3.62
3,HPIF,≤ 0.25
4,MEVH,1.05
5,KSCS,≤ 0.25
6,AIVH,15
7,TEVH,16.3
8,WIVH,≤ 0.25
9,TSCS,14.7
10,TSVH,11.7
11,LCVH,≤ 0.25
12,AHVH,≤ 0.25
13,QEVH,≤ 0.25
14,TSCK,3.25
15,KSVH,≤ 0.25
16,VGWK,≤ 0.25
17,ATFQ,2.02
18,FKND,≤ 0.25
19,AFSM,0.932
20,RMFW,≤ 0.25
21,TSCI,14.8
22,KYVH,≤ 0.25
23,YSCV,15.6
24,SSVH,14.4

row,Variant,enrichment ratio
1,YRCV,≤ 0.25
2,FSCV,9.84
3,STVH,8.82
4,KSCV,≤ 0.25
5,YSCI,2.62
6,TSCV,17.3
7,TSCE,8.23
8,KSCI,≤ 0.25
9,TRVP,≤ 0.25
10,GWST,≤ 0.25
11,PYLQ,≤ 0.25
12,FLFH,≤ 0.25
13,RFWY,≤ 0.25
14,LSFF,0.737
15,MSSN,≤ 0.25
16,RYDM,≤ 0.25
17,PWRP,≤ 0.25
18,AMPS,≤ 0.25
19,TSCT,18.9
20,TSCQ,21.3
21,SEVH,17.3
22,FSCT,≤ 0.25
23,KSCQ,≤ 0.25
24,NSCA,≤ 0.25

row,Variant,enrichment ratio
1,KSCA,≤ 0.25
2,SLVH,2.06
3,SRVH,≤ 0.25
4,NSCQ,≤ 0.25
5,KSCT,≤ 0.25
6,TSCA,15.2
7,AGPW,≤ 0.25
8,MEVW,≤ 0.25
9,DAWH,≤ 0.25
10,VVRK,≤ 0.25
11,EQCP,≤ 0.25
12,QPNQ,≤ 0.25
13,MFMV,≤ 0.25
14,FTNT,≤ 0.25
15,TGEC,1.95
16,SFRM,≤ 0.25
17,FVEG,≤ 0.25
18,FWMV,≤ 0.25
19,MDAY,≤ 0.25
20,NVLK,≤ 0.25
21,MCDN,≤ 0.25
22,MMWN,≤ 0.25
23,MAAN,14.7
24,MKAT,≤ 0.25

row,Variant,enrichment ratio
1,MCWN,16.1
2,MCAN,22.5
3,MEAT,17.9
4,FDAN,≤ 0.25
5,MCNL,≤ 0.25
6,MCAT,4.13
7,MCVN,≤ 0.25
8,MAQN,≤ 0.25
9,DHKR,≤ 0.25
10,LPWC,≤ 0.25
11,DVVV,≤ 0.25
12,VKNA,≤ 0.25
13,RHPV,≤ 0.25
14,YEDC,≤ 0.25
15,MFAN,≤ 0.25
16,MDNT,≤ 0.25
17,MDAT,25.1
18,TEIN,5.99
19,MEIN,11.2
20,MDLT,≤ 0.25
21,MEAN,32.4
22,MDIN,≤ 0.25
23,NEIN,≤ 0.25
24,QEAN,2.7

row,Variant,enrichment ratio
1,TEAN,29.6
2,MKAN,≤ 0.25
3,IEYH,≤ 0.25
4,FRYS,≤ 0.25
5,FLVW,≤ 0.25
6,QNFD,≤ 0.25
7,GTAV,≤ 0.25
8,NGAV,≤ 0.25
9,NIAV,≤ 0.25
10,TGAV,17.1
11,KLAV,≤ 0.25
12,TLKV,48.4
13,TLAV,11.9
14,LLKV,≤ 0.25
15,RGAV,≤ 0.25
16,GGAV,23.8
17,SLAV,9.05
18,KLKV,≤ 0.25
19,FLFA,0.339
20,HVFA,≤ 0.25
21,EHCF,≤ 0.25
22,TDAV,11.6
23,FDAV,≤ 0.25
24,ADAV,5.88

row,Variant,enrichment ratio
1,ERLI,≤ 0.25
2,VDMS,≤ 0.25
3,PLSS,≤ 0.25
4,SDSS,0.569
5,SRSS,≤ 0.25
6,TLSS,12
7,SESS,13.9
8,TVSS,11.6
9,NVSS,≤ 0.25
10,VLSS,0.29
11,SLSS,6.86
12,KYSS,≤ 0.25
13,SPSS,≤ 0.25
14,SQSS,11.6
15,RKAE,≤ 0.25
16,AYPP,≤ 0.25
17,PNHN,≤ 0.25
18,VSWN,≤ 0.25
19,ESGC,≤ 0.25
20,QYRN,≤ 0.25
21,EVDI,≤ 0.25
22,PGYQ,≤ 0.25
23,KQSS,≤ 0.25
24,KSSS,≤ 0.25

row,Variant,enrichment ratio
1,TSSS,14
2,YTSS,≤ 0.25
3,TTSS,15.9
4,FSSS,≤ 0.25
5,HVKP,≤ 0.25
6,MNYD,≤ 0.25
7,VKMD,≤ 0.25
8,ISKH,≤ 0.25
9,KHQI,≤ 0.25
10,HSYE,≤ 0.25
11,AENK,≤ 0.25
12,AEVI,17.5
13,AESS,16.3
14,AEVY,6.64
15,AEVA,≤ 0.25
16,AETH,0.824
17,AEVE,7.98
18,AETC,36.7
19,AEKC,≤ 0.25
20,AEVK,≤ 0.25
21,AEVS,16.2
22,AESQ,4.68
23,QGNI,≤ 0.25
24,WYRH,≤ 0.25

row,Variant,enrichment ratio
1,EKKS,≤ 0.25
2,RHGF,≤ 0.25
3,REAM,≤ 0.25
4,PMYC,≤ 0.25
5,VLES,≤ 0.25
6,QQHF,≤ 0.25
7,GTWR,≤ 0.25
8,KCDP,≤ 0.25
9,VWMG,≤ 0.25
10,AETI,16.8
11,QEVF,≤ 0.25
12,MAVL,2.43
13,AEVG,6.84
14,MEVL,11.6
15,NEVL,≤ 0.25
16,AIVF,2.34
17,AETA,5.73
18,AEVF,14.3
19,AETD,≤ 0.25
20,AEVC,14.6
